Source: PubChem BioAssay
For some of these results: Measured potencies and affinities stand elsewhere. Calls of active or inactive are those of the source. Unless noted, no rule for the calls is given here.

Tests used:
[1] = antimalarial activity against Dd2 strain (AID 2302;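 active = growth inhibition above 50% at the single 2 µM test dose, taken to imply half-maximal potency below 2 µM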;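 also: 0% = DMSO untreated growth and 100% = chloroquine plus artemisinin killed control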); settings: P. falciparum Dd2 in RBCs, LDH growth readout, 72 h; at 2 µM; hits give high values
[2] = HepG2 cytotoxicity, primary screen, cytotoxicity control for P. falciparum antimalarial project, cell-based, ATP luminescence (AID 2303;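 active = inhibition above 50%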;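 also: 0% = DMSO wells and 100% = digitonin-killed cells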); settings: HepG2 viability, 24-48 h, at 10 µM, hits give high values
[3] = molecular target: L-lactate dehydrogenase (Plasmodium falciparum (isolate CDC / Honduras)) (UniProt Q27743); test: PfLDH activity inhibition – cell lysate, 3D7 strain, counter-screen for P. falciparum growth inhibition project (AID 2304);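 also: 0% = vehicle and 100% = reference inhibitor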; settings: P. falciparum 3D7 crude extract, LDH APAD/NBT absorbance; at 2 µM; hits give high values
L-lactate dehydrogenase (Plasmodium falciparum (isolate CDC / Honduras)), sequence (Q27743 whole entry, looked up): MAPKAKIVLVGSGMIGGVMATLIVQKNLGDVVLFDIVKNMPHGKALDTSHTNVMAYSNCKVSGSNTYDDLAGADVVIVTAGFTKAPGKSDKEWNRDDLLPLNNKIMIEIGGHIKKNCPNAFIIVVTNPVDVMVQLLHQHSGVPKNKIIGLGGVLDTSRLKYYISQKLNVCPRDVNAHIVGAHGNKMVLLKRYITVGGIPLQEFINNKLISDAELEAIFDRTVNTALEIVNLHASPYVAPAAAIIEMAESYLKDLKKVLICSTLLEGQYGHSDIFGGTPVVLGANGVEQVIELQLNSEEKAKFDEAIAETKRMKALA

[4] = inhibition of 3D7 malaria parasite growth – strain 3D7 (AID 2306);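 also: 0% = DMSO wells and 100% = chloroquine plus artemisinin control wells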; settings: P. falciparum 3D7 erythrocytic growth, LDH absorbance, 72 h; at 2 µM; hits give high values
[5] = molecular target: Calcium-dependent protein kinase 1 (Plasmodium falciparum (isolate 3D7)) (UniProt P62344); test: PfCDPK1 kinase inhibitors, biochemical, TCAMS library (AID 1159585; cut-off not given, nearly all actives have IC50 up to about 0.98 µM;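 also: inhibitors leave more ATP so luminescence rises with inhibition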); settings: recombinant PfCDPK1, Kinase-Glo ATP depletion luminescence
Calcium-dependent protein kinase 1 (Plasmodium falciparum (isolate 3D7)), sequence (P62344 whole entry, looked up): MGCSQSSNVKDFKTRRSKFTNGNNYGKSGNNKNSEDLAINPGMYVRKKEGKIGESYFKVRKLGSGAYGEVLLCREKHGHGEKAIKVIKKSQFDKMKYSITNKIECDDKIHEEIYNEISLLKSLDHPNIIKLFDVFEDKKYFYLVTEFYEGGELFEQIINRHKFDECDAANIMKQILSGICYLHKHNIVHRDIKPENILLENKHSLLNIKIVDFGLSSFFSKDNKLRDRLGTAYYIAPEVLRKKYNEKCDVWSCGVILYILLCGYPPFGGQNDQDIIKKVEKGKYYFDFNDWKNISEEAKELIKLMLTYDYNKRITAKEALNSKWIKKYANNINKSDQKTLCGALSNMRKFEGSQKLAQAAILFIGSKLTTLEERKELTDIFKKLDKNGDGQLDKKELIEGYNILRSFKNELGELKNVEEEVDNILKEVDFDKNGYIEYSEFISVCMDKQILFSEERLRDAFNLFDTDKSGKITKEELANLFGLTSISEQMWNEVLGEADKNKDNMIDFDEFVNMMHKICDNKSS

[6] = molecular target: Plasmodium falciparum protein kinase 6 (PK6, PF3D7_1337100) (UniProt Q8IDW1); test: PfPK6 kinase inhibitors, biochemical, TCAMS library (AID 1159586); settings: recombinant PfPK6, Kinase-Glo ATP depletion luminescence
Plasmodium falciparum protein kinase 6 (PK6, PF3D7_1337100), sequence (Q8IDW1 1-305): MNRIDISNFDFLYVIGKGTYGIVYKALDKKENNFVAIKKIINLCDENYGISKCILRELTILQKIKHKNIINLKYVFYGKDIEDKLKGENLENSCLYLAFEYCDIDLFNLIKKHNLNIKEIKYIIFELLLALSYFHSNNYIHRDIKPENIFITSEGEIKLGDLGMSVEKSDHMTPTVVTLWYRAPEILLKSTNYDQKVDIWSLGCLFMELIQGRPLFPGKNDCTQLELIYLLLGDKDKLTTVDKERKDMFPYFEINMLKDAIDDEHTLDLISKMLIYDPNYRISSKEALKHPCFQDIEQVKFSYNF

[7] = molecular target: Protein kinase 7 (PK7), Plasmodium falciparum 3D7 (PF3D7_0213400) (UniProt Q7YTF7); test: inhibition of Plasmodium PK7 catalytic activity – biochemical, TCAMS antimalarial set, Kinase-Glo luminescence (AID 1159587); settings: recombinant PfPK7, Kinase-Glo ATP depletion luminescence
Protein kinase 7 (PK7), Plasmodium falciparum 3D7 (PF3D7_0213400), sequence (Q7YTF7 1-343): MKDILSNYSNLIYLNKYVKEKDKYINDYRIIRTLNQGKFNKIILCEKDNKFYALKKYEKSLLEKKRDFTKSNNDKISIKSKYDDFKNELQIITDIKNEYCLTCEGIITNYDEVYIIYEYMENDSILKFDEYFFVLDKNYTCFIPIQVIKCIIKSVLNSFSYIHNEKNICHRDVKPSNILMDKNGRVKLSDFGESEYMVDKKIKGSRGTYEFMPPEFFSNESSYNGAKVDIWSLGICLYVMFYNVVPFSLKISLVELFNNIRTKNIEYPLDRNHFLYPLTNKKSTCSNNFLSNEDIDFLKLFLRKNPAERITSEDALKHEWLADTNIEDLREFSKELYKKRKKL

[8] = molecular target: Calcium-dependent protein kinase 4 (Plasmodium falciparum (isolate 3D7)) (UniProt Q8IBS5); test: PfCDPK4 kinase inhibitors, biochemical, TCAMS library (AID 1159588; cut-off not given, nearly all actives have IC50 up to about 0.91 µM); settings: recombinant PfCDPK4, Kinase-Glo ATP depletion luminescence
Calcium-dependent protein kinase 4 (Plasmodium falciparum (isolate 3D7)), sequence (Q8IBS5 whole entry, looked up): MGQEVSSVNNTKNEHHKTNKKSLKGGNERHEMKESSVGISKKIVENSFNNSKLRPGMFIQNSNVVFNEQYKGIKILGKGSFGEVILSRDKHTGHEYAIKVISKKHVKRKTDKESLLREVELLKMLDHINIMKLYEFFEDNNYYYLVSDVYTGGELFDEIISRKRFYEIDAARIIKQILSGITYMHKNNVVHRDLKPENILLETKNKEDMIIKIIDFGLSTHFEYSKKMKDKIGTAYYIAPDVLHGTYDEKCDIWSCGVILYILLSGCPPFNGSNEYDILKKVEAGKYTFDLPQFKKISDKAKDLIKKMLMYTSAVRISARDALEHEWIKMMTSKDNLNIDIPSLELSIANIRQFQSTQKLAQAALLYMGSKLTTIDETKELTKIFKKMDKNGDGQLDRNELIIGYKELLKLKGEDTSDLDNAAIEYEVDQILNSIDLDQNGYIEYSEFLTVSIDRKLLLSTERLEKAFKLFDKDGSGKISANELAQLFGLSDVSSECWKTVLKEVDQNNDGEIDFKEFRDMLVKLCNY

COc1ccc2ncc(Cl)c([C@@H](O)CN3CCC(NCc4cc5c(cn4)OCCO5)CC3)c2c1
inactive: inhibition [2] 8% | inhibition [3] 3% | outcome [5] | outcome [6] | outcome [7] | outcome [8]
active: growth inhibition [1] 100% | growth inhibition [4] 101%

FC(F)(F)c1ccc2nc(-c3ccc(-c4ccc(CN5CCN(c6cnccn6)CC5)cc4)cc3)[nH]c2c1
active: growth inhibition [1] 50% | growth inhibition [4] 99%
inactive: inhibition [2] 21% | inhibition [3] -7% | outcome [5] | outcome [6] | outcome [7] | outcome [8]

O=C(Cc1ccccc1)NC(c1ccc(Cl)cc1)c1ccc2cccnc2c1O (stereo not given)
active: growth inhibition [1] 64% | inhibition [2] 50% | growth inhibition [4] 93%
inactive: inhibition [3] -2% | outcome [5] | outcome [6] | outcome [7] | outcome [8]

CCN(CC)CCCSc1ccc(-c2ccc(SCCCN(CC)CC)cc2)cc1
inactive: growth inhibition [1] 30% | inhibition [2] 38% | inhibition [3] -8% | outcome [5] | outcome [6] | outcome [7] | outcome [8]
active: growth inhibition [4] 87%

FC(F)(F)c1ccc2c(NCCNc3ccnc4cc(C(F)(F)F)ccc34)ccnc2c1
active: growth inhibition [1] 100% | growth inhibition [4] 101%
inactive: inhibition [2] 21% | inhibition [3] 1% | outcome [5] | outcome [6] | outcome [7] | outcome [8]

CCc1ccc(S(=O)(=O)Nc2ccc(CCN(C)C3CCN(C)CC3)cc2)cc1
inactive: growth inhibition [1] 9% | inhibition [2] 25% | inhibition [3] -4% | outcome [5] | outcome [6] | outcome [7] | outcome [8]
active: growth inhibition [4] 86%

CCn1ccc2c(N3CCCS3(=O)=O)cc(C(=O)N[C@@H](Cc3ccccc3)[C@H](O)CNC3CCCCC3)cc21
inactive: inhibition [2] -1% | inhibition [3] 1% | outcome [5] | outcome [6] | outcome [7] | outcome [8]
active: growth inhibition [1] 98% | growth inhibition [4] 97%

Cc1sc(NC(=O)Cc2cccc(C(F)(F)F)c2)nc1-c1cccc(Cl)c1
inactive: inhibition [2] 15% | inhibition [3] -3% | outcome [5] | outcome [6] | outcome [7] | outcome [8]
active: growth inhibition [1] 95% | growth inhibition [4] 101%

O=C(Nc1ccc(-c2nc3ccccc3[nH]2)cc1)c1ccc([N+](=O)[O-])s1
active: growth inhibition [1] 77% | inhibition [2] 83% | growth inhibition [4] 101%
inactive: inhibition [3] -6% | outcome [5] | outcome [6] | outcome [7] | outcome [8]

O=C(Nc1cccc(CN2CCN(Cc3cccc(O)c3)CC2)c1)c1cc2ccccc2s1
inactive: inhibition [2] 13% | inhibition [3] 0% | outcome [5] | outcome [6] | outcome [7] | outcome [8]
active: growth inhibition [1] 54% | growth inhibition [4] 86%

COc1cc2ccccc2c(CNCCCCCCNCc2c(OC)c(OC)cc3ccccc23)c1OC
active: growth inhibition [1] 89% | inhibition [2] 100% | growth inhibition [4] 95%
inactive: inhibition [3] -4% | outcome [5] | outcome [6] | outcome [7] | outcome [8]

O=C(Nc1ccc(OC2CCN(Cc3ccc(F)cc3)C2)c(Cl)c1)c1ccoc1 (stereo not given)
inactive: inhibition [2] 13% | inhibition [3] 2% | outcome [5] | outcome [6] | outcome [7] | outcome [8]
active: growth inhibition [1] 90% | growth inhibition [4] 90%

CCCCCOc1ccc(C=NNc2nc(-c3ccccc3)cc(=O)[nH]2)cc1
inactive: inhibition [2] 0% | inhibition [3] -2% | outcome [5] | outcome [6] | outcome [7] | outcome [8]
active: growth inhibition [1] 86% | growth inhibition [4] 88%

NCc1ccc(CNCc2cccc(-c3ccc(-c4nc5ccccc5[nH]4)cc3)c2)cc1
active: growth inhibition [1] 58% | growth inhibition [4] 100%
inactive: inhibition [2] 10% | inhibition [3] -8% | outcome [5] | outcome [6] | outcome [7] | outcome [8]

Cc1nnsc1C(=O)Nc1cccc(-c2ccc(-c3nc4ccc(F)cc4[nH]3)s2)c1
inactive: growth inhibition [1] 22% | inhibition [3] 4% | outcome [5] | outcome [6] | outcome [7] | outcome [8]
active: inhibition [2] 62% | growth inhibition [4] 89%

CN(C)CCOc1cccc(-c2cnc(N)c(-c3nc4ccc(S(C)(=O)=O)cc4[nH]3)c2)c1
active: growth inhibition [1] 82% | growth inhibition [4] 100%
inactive: inhibition [2] 39% | inhibition [3] 1% | outcome [5] | outcome [6] | outcome [7] | outcome [8]

CN(C)CCCOc1ccccc1CN1CC[C@H](NC(=O)c2ccc(Cl)c(Cl)c2)C1
active: growth inhibition [1] 54% | growth inhibition [4] 94%
inactive: inhibition [2] 42% | inhibition [3] -3% | outcome [5] | outcome [6] | outcome [7] | outcome [8]

OCC1CCN(Cc2ccc(-c3ccc(-c4nc5ccc(C(F)(F)F)cc5[nH]4)s3)cc2)CC1
inactive: inhibition [2] 35% | inhibition [3] -2% | outcome [5] | outcome [6] | outcome [7] | outcome [8]
active: growth inhibition [1] 90% | growth inhibition [4] 102%

CS(=O)(=O)c1ccc2nc(-c3cc(-c4cccc(F)c4)cnc3N)[nH]c2c1
inactive: inhibition [2] 33% | inhibition [3] 4% | outcome [5] | outcome [6] | outcome [7] | outcome [8]
active: growth inhibition [1] 71% | growth inhibition [4] 102%

CC(CN(C)C)C(=O)Nc1cccc(-c2cccc(-c3nc4ccc(F)cc4[nH]3)c2)c1 (stereo not given)
active: growth inhibition [1] 94% | growth inhibition [4] 101%
inactive: inhibition [2] 29% | inhibition [3] 5% | outcome [5] | outcome [6] | outcome [7] | outcome [8]
